# Screening results (PubChem)
# miR122 inh: raises miR-122 sensor activity in Huh7 cells | activation, % at 12.5 µM | Huh7 psiCHECK-miR122 Renilla luciferase sensor, 48 h | AID 623901 | 0.14% of 340,000 active;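 active means mean activation of 30% or more, with every replicate also reaching 30%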;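 further: 0% = median of neutral control wells and 100% = median of positive control wells; higher luciferase signal means stronger suppression of miR-122 activity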
# Numbers without * were called inactive. This excerpt belongs to a sample that is enriched for hits.
SMILES,miR122 inh
C[C@H](CO)N1C[C@H](C)[C@H](CN(C)C(=O)Nc2ccccc2)Oc2cc(C#Cc3ccccc3)ccc2S1(=O)=O,-9
CCCNC(=O)N(C)C[C@@H]1Oc2cc(C#Cc3cccc(F)c3)ccc2S(=O)(=O)N([C@H](C)CO)C[C@H]1C,-4
CCCC#Cc1cnc2c(c1)C(=O)N([C@@H](C)CO)C[C@H](C)[C@@H](CN(C)Cc1cccnc1)O2,3
C/C=C/c1cnc2c(c1)C(=O)N([C@@H](C)CO)C[C@@H](C)[C@H](CN(C)C(=O)Cc1cccnc1)O2,-1
Cc1cc(C)c2c(c1)/C(=C/C(=O)c1ccc(Br)s1)C(=O)N2,43*
C[C@H](CO)N1C[C@H](C)[C@H](CN(C)C(=O)Cc2cccnc2)Oc2cc(-c3cncnc3)ccc2S1(=O)=O,-3
CCC(=O)Nc1ccc2c(c1)OC[C@H](C)N(C(=O)CN1CCOCC1)C[C@@H](C)[C@H](OC)CN(C)C2=O,0
O=C(CCCCCN1C(=O)c2ccccc2C1=O)NCc1ccccn1,35*
O=C(COc1ccc(S(=O)(=O)NC2CCCCC2)cc1)Nc1ccc2c(c1)OCCO2,-101
COCC#Cc1ccc2c(c1)O[C@@H](CN(C)C(C)=O)[C@@H](C)CN([C@@H](C)CO)S2(=O)=O,9
CCCNC(=O)NC[C@@H]1[C@@H](c2ccc(C3=CCCC3)cc2)[C@@H](CO)N1C(=O)CC,-143
C[C@@H]1CN([C@H](C)CO)C(=O)c2cc(/C=C/c3ccccc3)cnc2O[C@H]1CN(C)C(=O)Nc1ccccc1F,3
COc1ccc(NS(=O)(=O)c2cc(OC)ccc2OC)cc1,-130
Cc1noc(C)c1NC(=O)N(C)C[C@@H]1Oc2ncc(C#CC3CCCCC3)cc2C(=O)N([C@@H](C)CO)C[C@H]1C,2
Cc1noc(C)c1NC(=O)N(C)C[C@H]1Oc2ncc(C#CCC(C)C)cc2C(=O)N([C@@H](C)CO)C[C@H]1C,6
COc1ccccc1C#Cc1cnc2c(c1)C(=O)N([C@H](C)CO)C[C@H](C)[C@@H](CN(C)C(=O)c1ccc3c(c1)OCO3)O2,35*
CCCC#Cc1ccc2c(c1)O[C@@H](CN(C)C(=O)c1cccnc1)[C@H](C)CN([C@@H](C)CO)S2(=O)=O,-18
C[C@@H]1CN([C@@H](C)CO)C(=O)c2cc(-c3cccc(F)c3)cnc2O[C@@H]1CN(C)Cc1ccncc1,1
C[C@H]1CN([C@@H](C)CO)S(=O)(=O)c2ccc(Br)cc2O[C@@H]1CN(C)C(=O)Nc1ccc2c(c1)OCO2,-1
COc1ccc(-c2cnc3c(c2)C(=O)N([C@@H](C)CO)C[C@@H](C)[C@@H](CN(C)C(=O)Cc2ccccc2)O3)cc1,-7
Cc1ccc(-c2ccc3c(c2)O[C@H](CN(C)Cc2cccc(C(=O)O)c2)[C@H](C)CN([C@H](C)CO)S3(=O)=O)cc1,-16
C[C@H](CO)N1C[C@H](C)[C@@H](CN(C)C(=O)c2ccncc2)Oc2cc(C#C[C@@H](C)O)ccc2S1(=O)=O,-7
CC(C)C#Cc1cnc2c(c1)C(=O)N([C@H](C)CO)C[C@@H](C)[C@@H](CN(C)C(=O)CC1CC1)O2,1
CCC(=O)Nc1ccc2c(c1)C(=O)N(C)C[C@@H](OC)[C@H](C)CN(Cc1ccccc1OC)[C@@H](C)CO2,2
C[C@@H]1CN([C@@H](C)CO)S(=O)(=O)c2ccc(C#C[C@@H](C)O)cc2O[C@H]1CN(C)C,4
SMILES,miR122 inh
C[C@H]1CN([C@@H](C)CO)C(=O)c2cc(-c3cccc(C(=O)N(C)C)c3)cnc2O[C@@H]1CN(C)C(=O)Cc1ccccn1,-3
CCc1ccc(-c2cc(C(=O)NCc3ccccn3)c3ccccc3n2)cc1,-148
CNC[C@@H]1Oc2cc(C#C[C@H](C)O)ccc2S(=O)(=O)N([C@@H](C)CO)C[C@@H]1C,5
CCCCCCOc1ccc(/C(C)=N/NC2=NCCN2)cc1,65*
O=C(Nc1ccc(F)cc1)N1CCCCN2[C@H](CO)[C@@H](c3ccc(C#Cc4ccccc4)cc3)[C@H]2C1,34*
C[C@@H]1CN([C@H](C)CO)S(=O)(=O)c2ccc(C#C[C@@H](C)O)cc2O[C@@H]1CN(C)CC1CCOCC1,1
Cc1ccccc1NC(=O)Nc1ccc2c(c1)C(=O)N(C)[C@H]1CC[C@H](CC(=O)NCC3CC3)O[C@H]1CO2,-228
C[C@@H]1CN([C@H](C)CO)S(=O)(=O)c2ccc(-c3ccccc3)cc2O[C@@H]1CN(C)Cc1cncnc1,-9
C[C@@H]1CN([C@H](C)CO)C(=O)c2cc(/C=C/c3ccccc3)cnc2O[C@H]1CN(C)C(=O)c1cccnc1,9
C[C@H]1CN([C@@H](C)CO)C(=O)c2cccc(NC(=O)c3ccncc3)c2O[C@@H]1CN(C)Cc1ccc(C(F)(F)F)cc1,-108
C[C@H](CO)N1C[C@H](C)[C@H](CN(C)Cc2ccc(C(=O)Nc3ccccc3N)cc2)Oc2ccc(NS(=O)(=O)c3cccs3)cc2CC1=O,-104
CC(C)N(C[C@@H]1N[C@@H](CO)[C@@H]1c1ccccc1)S(=O)(=O)c1ccccc1,67*
